# Results taken from PubChem BioAssay AID651928 (Vanderbilt Specialized Chemistry Center, 2012).
# Calls of active or inactive are those of the source. No rule for the calls is given here.
# Molecular target: Histone deacetylase 4 (Homo sapiens) (UniProt P56524)
# Experiment: recombinant HDAC4 deacetylase inhibitors – biochemical, HDAC isoform panel, selectivity assay for E-cadherin restoration project, profiling panel (AID 651928)
# Chain of Histone deacetylase 4 (Homo sapiens) (P56524 whole entry, looked up, canonical isoform): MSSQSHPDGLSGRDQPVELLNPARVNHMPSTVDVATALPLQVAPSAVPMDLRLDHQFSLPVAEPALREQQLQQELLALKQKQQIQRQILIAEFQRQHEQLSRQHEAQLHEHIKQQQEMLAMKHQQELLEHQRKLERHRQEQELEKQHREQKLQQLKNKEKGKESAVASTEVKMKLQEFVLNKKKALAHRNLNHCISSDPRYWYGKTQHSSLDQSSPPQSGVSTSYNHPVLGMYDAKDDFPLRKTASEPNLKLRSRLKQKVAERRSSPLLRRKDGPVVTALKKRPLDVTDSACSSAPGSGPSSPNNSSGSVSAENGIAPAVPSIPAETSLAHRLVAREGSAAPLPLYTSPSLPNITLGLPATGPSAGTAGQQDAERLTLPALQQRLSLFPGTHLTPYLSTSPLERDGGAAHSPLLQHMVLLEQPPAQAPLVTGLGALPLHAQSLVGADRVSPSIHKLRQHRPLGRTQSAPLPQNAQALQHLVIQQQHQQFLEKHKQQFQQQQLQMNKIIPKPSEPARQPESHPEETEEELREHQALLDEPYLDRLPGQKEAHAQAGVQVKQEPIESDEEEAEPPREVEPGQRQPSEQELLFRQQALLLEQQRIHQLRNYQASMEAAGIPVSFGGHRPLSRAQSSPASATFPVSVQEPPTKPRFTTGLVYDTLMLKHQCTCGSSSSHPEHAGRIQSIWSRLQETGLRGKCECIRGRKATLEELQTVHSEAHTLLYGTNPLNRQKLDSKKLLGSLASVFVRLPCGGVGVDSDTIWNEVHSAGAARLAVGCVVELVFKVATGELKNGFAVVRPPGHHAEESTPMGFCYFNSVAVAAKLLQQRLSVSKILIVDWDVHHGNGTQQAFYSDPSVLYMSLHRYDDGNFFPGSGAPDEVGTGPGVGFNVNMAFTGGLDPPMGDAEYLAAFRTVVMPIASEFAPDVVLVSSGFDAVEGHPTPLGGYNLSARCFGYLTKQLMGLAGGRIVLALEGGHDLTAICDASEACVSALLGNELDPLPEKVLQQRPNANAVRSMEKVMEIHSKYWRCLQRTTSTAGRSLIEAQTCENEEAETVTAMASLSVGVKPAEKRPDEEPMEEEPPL
compound,measurement,value
O=C(NCCCNC(=O)c1ccc[nH]c1=O)c1cc(-c2ccccc2)on1,outcome,inactive
